# HTT aggregate: mutant huntingtin aggregation inhibition. PC12 HttQ103-GFP aggregates, Acumen cytometry, 40 h. Potency, µM (series often up to 46.1 µM), inactives show at the top dose activity change, negative = inhibition, usual class: inhibitors. hit rate 1.1% among 220,000. AID 1688; further: potency means the concentration at half of the fitted maximal effect; on the % scale 0 is the no-effect control and ±100 the full control effect; nearly all actives have a fitted effect of over 60% in size
#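 Aggregate formation scored by laser-scanning cytometer (488 excitation, 500–530 emission) in lysed PC12 cells expressing Q103-GFP after 100 nM tebufenozide induction; library tested in dose series, with ATPLite reagent added in the multiplex.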
# ALDH1A1 inh: ALDH1A1 (human) enzyme inhibition; AID 1030; Potency, µM (highest dose often 75.3 µM), for the others: at the top dose activity, negative = inhibition, hits mostly inhibitors; P00352; hit rate 7.3% among 220,000; Purified ALDH1A1, NADH fluorescence, propionaldehyde substrate; active means well fitted inhibition curve with a large enough effect, not every such curve was filed as active; inconclusive means small, poorly fitted or top-dose-only effect, or another doubt; inactive means no such curve, though single readings can be large or run the other way;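 further: potency means the concentration at half of the fitted maximal effect; plate controls were no enzyme wells and a reference inhibitor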
# Target sequence (P00352 whole entry, looked up): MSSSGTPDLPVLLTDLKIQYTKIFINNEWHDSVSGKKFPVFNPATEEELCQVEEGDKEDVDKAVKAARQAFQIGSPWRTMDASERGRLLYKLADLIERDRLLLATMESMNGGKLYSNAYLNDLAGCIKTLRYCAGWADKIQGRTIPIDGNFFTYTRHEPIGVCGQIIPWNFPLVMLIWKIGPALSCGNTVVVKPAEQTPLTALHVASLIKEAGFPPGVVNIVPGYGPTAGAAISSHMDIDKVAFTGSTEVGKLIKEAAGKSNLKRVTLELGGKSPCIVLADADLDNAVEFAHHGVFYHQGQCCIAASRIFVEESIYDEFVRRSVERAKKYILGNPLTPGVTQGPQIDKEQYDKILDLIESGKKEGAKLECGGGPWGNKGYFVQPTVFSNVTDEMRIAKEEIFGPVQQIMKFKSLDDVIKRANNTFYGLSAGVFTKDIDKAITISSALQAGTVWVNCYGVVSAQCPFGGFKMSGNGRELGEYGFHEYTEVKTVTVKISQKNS
# CBFb RUNX1 block: inhibitors of human CBF-beta and RUNX1 interaction. 230,000 tested, under 10 active. AlphaScreen CBFb-His/RUNX1-biotin binding, biochemical. Potency, µM (top dose mostly 59.8 µM), for inactives: at the highest dose activity, negative = inhibition, most hits filed as inhibitors. AID 1477. Q01196+Q13951; further: % of control where 0% means no effect
#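 Read-out: AlphaScreen. Format: His-CBF-beta with biotinylated RUNX1 (30 nM each) preincubated 20 min, compound 15 min, Ni-chelate plus streptavidin beads 90 min; room temperature throughout.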
# PNC inhibitor: blocks assembly of the perinucleolar compartment. PC3M PTB-GFP, PNC prevalence imaging, 16 h; active compounds read low. activity change (PNC), negative = inhibition, % at 10 µM. hit rate 3.1% among 140,000;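 active means readout at or below -70, meaning at least 70% loss of cells showing the perinucleolar compartment, a nuclear body marking cancer cells; inconclusive means readout between -30 and a set limit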;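 further: plate controls were DMSO wells for no effect and camptothecin positive control wells for full effect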
#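 PC3M cells stably expressing PTB-GFP, 750–1000 cells/well, treated 16 h at 37 °C with compound (23 nl of library stock), in duplicate. After paraformaldehyde fixation and Hoechst stain, imaged at 20x; PNC prevalence scored by image analysis.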
# HTT ATP protect: Huntington cell model cytoprotection by ATP luminescence; AID 1471; Potency, µM (titrated, usually from 56.4 µM), without a hit: cytoprotection (ATP increase), usual class: activators; hit rate 0.14% among 230,000; PC12 HTT-Q103 induced, cytoprotection, ATP luminescence, 40 h; further: potency means the concentration at half of the fitted maximal effect; % of control where 0% means no effect; nearly all actives have a fitted effect of over 45% in size
#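 Readout: ATPlite luminescence (ATP level). Model: stable PC12, inducible Htt exon1 Q103-GFP. Inducer: tebufenozide, 100 nM final. Compounds: dose series. No G418 in medium.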
# HPGD block: HPGD (human) dehydrogenase inhibition. Potency, µM, without a hit: at the highest dose activity change, negative = inhibition, actives largely listed as inhibitors. hit rate 4.3% among 150,000. AID 894. purified HPGD, NADH fluorescence kinetic, PGE2 substrate. P15428; active means well fitted inhibition curve with a large enough effect, not every such curve was filed as active; inconclusive means small, poorly fitted or top-dose-only effect, or another doubt; inactive means no such curve, though single readings can be large or run the other way; further: potency means the concentration at half of the fitted maximal effect; on the % scale 0 is the no-effect control and ±100 the full control effect
# Target sequence (P15428 whole entry, looked up): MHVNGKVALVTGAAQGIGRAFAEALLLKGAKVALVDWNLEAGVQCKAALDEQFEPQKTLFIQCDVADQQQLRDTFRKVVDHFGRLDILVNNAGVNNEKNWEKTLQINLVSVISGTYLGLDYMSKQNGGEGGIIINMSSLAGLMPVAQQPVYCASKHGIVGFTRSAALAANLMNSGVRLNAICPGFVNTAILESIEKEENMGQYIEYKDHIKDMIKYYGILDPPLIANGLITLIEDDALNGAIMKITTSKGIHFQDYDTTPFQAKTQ
#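 NADH formation kinetics: reaction with 30 uM PGE2 and 1 mM NAD+ (final), 20 nM enzyme, Tris-HCl pH 8 with Tween 20, after 15 min compound preincubation at room temperature. Fluorescence change, last versus first of five reads.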
# Starred values were filed as active, the others as inactive; ? = inconclusive; · = no result given; [ ] = another dose, or the depositor's remark. A selection: hits, their analogues and other compounds. The true share with any hit is near 11%. Unless noted, the call rests on the fitted dose curve; in most records, active means well fitted curve in the direction sought with a large enough effect; inconclusive means small, poorly fitted or top-dose-only effect, or another doubt; inactive means no such curve, though single readings can be large; an effect the other way counts as inactive or inconclusive.
SMILES,HTT aggregate,ALDH1A1 inh,CBFb RUNX1 block,PNC inhibitor,HTT ATP protect,HPGD block
Cc1ccc(CC2CC(=O)N(CCc3ccccc3)C2=O)cc1 (centres undefined),·,-0.6%,16.0%,·,·,·
NNC(=O)c1ccc(COc2cccc3ccccc23)cc1,-9.9%,7.94µM*,-5.0%,-24.9,21.3%[10 µM],-15.1%
CC1(C)C(C=C(Cl)Cl)C1C(=O)Nc1ccc([N+](=O)[O-])cc1 (centres undefined),?,?,-26.1%,40.3,-1.9%[10 µM],-20.9%
CCC(NC(=O)Nn1cnnc1)(C(F)(F)F)C(F)(F)F,-1.0%,1.5%,-4.1%,-100.0*,8.8%[10 µM],-17.5%
N#Cc1ccc(COC(=O)c2ccc(N3CCCC3)c([N+](=O)[O-])c2)cc1,17.2%,?,?,?,22.3%[10 µM],-11.9%
O=C(N/N=C\C=C\c1ccco1)C1COc2ccccc2O1 (centres undefined),16.6%[9.22 µM],·,-3.7%,·,-10.8%[10 µM],·
Cc1cc(C)c(C#N)c(OCC(=O)c2ccc(Br)cc2)n1,-9.1%,?,13.7%,11.8,-7.5%,-18.5%
O=C(CN1C(=O)/C(=C2\SC(=S)N(C3CCS(=O)(=O)C3)C2=O)c2ccccc21)Nc1ccccc1 (centres undefined),-21.2%,7.08µM*,-1.3%,-2.2,-0.2%[10 µM],-8.6%
CC(C)c1ccc(SCc2noc(C(=O)NCC3CCCO3)c2C(=O)O)cc1 (centres undefined),-5.6%,?,-6.0%,34.5,-7.1%,7.94µM*
CC(C)c1ccc(O)c(NC(=O)c2cccnc2)c1,13.4%,2.4%,-2.2%,-13.9,-13.7%[10 µM],-8.8%
Cc1cccc(NC(=O)COC(=O)CNC(=O)C2CCCCC2)c1,11.5%,?,3.6%,-8.2,-0.3%[10 µM],-11.7%
O=c1cnnc(N/N=C/c2c[nH]c3ccccc23)[nH]1,-20.3%,-12.2%,-15.5%,·,-45.7%,·
CCCCN1C2=C(C(=O)CC(C)(C)C2)C(c2ccccc2)C2=C1c1ccccc1C2=O (centres undefined),-18.6%,?,-4.3%,28.9,-20.2%,-10.1%
C[C@@H]1CC2(OC(O)[C@]3(C)O[C@H]23)O[C@H]2C[C@@]3(C)[C@@H]4CC[C@H]5C(C)(C)C(O[C@@H]6OC[C@@H](O)[C@H](O)[C@H]6O)CC[C@@]56C[C@@]46CC[C@]3(C)[C@@H]12 (some centres undefined),·,-1.7%,17.5%[21.7 µM],·,-77.7%,-0.2%
Cc1cccc(CC2SC(N)=NC2=O)c1 (centres undefined),-12.4%,?,-3.9%,·,10.6%,·
CC1CCN(C(=O)c2cc3ccccc3c(=O)o2)CC1,7.7%,0.6%,-3.3%,-8.4,·,25.1µM*
Cn1nnc(NC(=O)c2ccccc2)n1,-0.9%,7.6%,10.1%,-95.3*,8.0%[10 µM],1.8%
O=C(CCN1C(=O)c2ccccc2C1=O)Nc1ccccn1,9.2%,-14.3%,-5.5%,-87.5*,-3.4%[10 µM],-5.7%
COc1cc(C(=O)Oc2ccccc2/C=N/NC(=O)c2ccc(Cl)cc2Cl)cc(OC)c1OC,6.31µM*,9.8%,-2.3%,?,-58.5%[10 µM],-11.5%
Cc1ccc2cc(CN(Cc3nnnn3C3CCCCC3)CC3CCCO3)c(=O)[nH]c2c1 (centres undefined),-3.9%,8.91µM*,2.9%,-10.3,-17.5%,-12.4%
CCC(CC(C)(C)O)C(=O)NNC(=S)Nc1ccccc1 (centres undefined),-11.4%[9.22 µM],25.1µM*,-7.2%,·,-7.4%[10 µM],·
O=C(COC(=O)c1ccc2c(c1)OCO2)NCc1ccc(Cl)cc1,-4.3%,10.1%,13.1%,?,-14.9%[10 µM],-2.2%
COc1ccc(CCN2C(=O)CC(N3CCN(S(=O)(=O)c4ccccc4)CC3)C2=O)cc1OC (centres undefined),-9.0%[9.22 µM],-9.3%,-8.3%,·,-18.2%,·
Cc1nc(-c2ccc(NC(=O)c3ccccc3Br)cc2)cs1,-17.9%,-5.2%,-0.2%,30.4,·,-22.9%
CC(NC(=O)Nc1nnc(C(F)(F)F)s1)(C(F)(F)F)C(F)(F)F,2.24µM*,1.1%,4.9%,-11.8,-59.3%,-2.3%
SMILES,HTT aggregate,ALDH1A1 inh,CBFb RUNX1 block,PNC inhibitor,HTT ATP protect,HPGD block
Cn1c(=O)n2n(c1=O)[C@H]1[C@H](O)[C@H]3O[C@@H]3/C(=N/OC[C@@H](O)COCc3ccco3)[C@@H]1CC2,·,2.7%[13.5 µM],8.1%[13.1 µM],·,15.4%[10 µM],·
O=C(Nc1ccc(N=Nc2ccccc2)cc1)c1cccc(Cl)c1,?,11.9%,5.3%,-111.2*,18.7%[10 µM],1.8%
COc1ccc(C(=O)N/N=C/c2c(CO)cnc(C)c2O)cc1,31.6µM*,?,?,·,-77.2%,·
CCOC(=O)c1c(C)oc2c1c1c(c3ccccc32)OCN(CCCC(=O)O)C1,-14.2%[9.22 µM],7.94µM*,-8.0%,·,25.1%[10 µM],·
CC1=C(C(=O)c2ccccc2)C(c2ccc(O)cc2)NC(=S)N1 (centres undefined),-13.9%[9.22 µM],·,2.7%,·,0.0%[10 µM],·
CCOC(=S)SCC(=O)Nc1nccs1,5.62µM*,?,-1.2%,·,-13.4%[10 µM],·
Nc1nc(SCC(=O)c2ccc(Oc3ccccc3)cc2)n[nH]1,0.1%,14.1µM*,5.6%,?,-27.4%,-29.8%
COc1ccc(/C=C/C2=C[C@]3(C)C[C@]2(C)[C@H](c2ccc(OC)cc2)CC3=O)cc1,·,-9.7%,8.2%,·,11.0%,-3.2%
CN(C)CCNC(=O)c1ccc(-n2c(=O)c(=O)[nH]c3ccccc32)cc1,·,14.9%,·,·,·,-12.5%
CCN(C(=O)CN1C(=S)NC(C)(C)CC1C)c1ccc(C)c(C)c1 (centres undefined),22.4%,28.2µM*,-6.6%,·,-18.0%,·
CCOC(=O)CN1C(=O)S/C(=C/c2cccc([N+](=O)[O-])c2O)C1=O,-22.0%,?,-5.5%,·,3.2%,·
CCOC(=O)c1c(NC(=O)OC)sc(C(=O)N(CC)CC)c1C,12.9%,?,7.7%,0.6,-17.7%,28.2µM*
COc1ccc(OC)c(N(CC(=O)Nc2cccnc2)S(=O)(=O)c2ccc(C)cc2)c1,32.2%,-7.2%,3.5%,13.3,-32.1%,7.08µM*
NNC(=O)c1ccc(COc2cccc3ccccc23)o1,-10.6%[9.22 µM],·,-9.1%,·,11.5%[10 µM],·
Cn1c(SCCC#N)nnc1-c1ccc(F)cc1,21.9%,0.6%,-5.2%,·,-16.8%,·
O=C(NCCc1ccccc1)NC1CCCCC1,-5.6%,15.7%,9.0%,?,-24.3%,-7.5%
CCCCc1nc2c(c3c1C[C@H](C)OC3)CN(C(=O)COC)CC2,·,3.6%[13.5 µM],-2.8%[13.1 µM],·,-7.8%[10 µM],-9.8%
COc1ccc(Cl)cc1NC(=O)COC(=O)/C=C/c1c(C)nn(C2CCS(=O)(=O)C2)c1Cl (centres undefined),0.8%,25.1µM*,-1.0%,1.1,-2.4%,·
O=C(NC1CCCC1)c1cc2nc(-c3ccccc3)cc(-c3ccccc3)n2n1,3.55µM*,·,?,·,-84.8%[10 µM],·
CN(Cc1ccccc1)Cc1nc2c(c(=O)n(C)c(=O)n2C)n1Cc1ccc(Cl)cc1,15.6%,?,7.3%,-6.5,13.5%[10 µM],-5.5%
CC(C)(C)NC(=O)C(c1ccccn1)N(C(=O)C1CSC(=O)C1)c1ccc(F)cc1 (centres undefined),5.6%,5.9%,-3.0%,-9.1,28.8%,-5.5%
C=C1[C@@H]2CC[C@H](C2)C1(C)C,-9.5%,·,9.2%,·,-18.3%,·
CCCN1CCC(NC(=S)Nc2ccc([N+](=O)[O-])cc2)CC1,9.0%,2.9%,1.4%,·,-24.8%,·

# Screening data (PubChem BioAssay)
